Measured values taken from the supplement of paper PMC8007513.
Structures can show the parent of a compound that is named as a salt. ± gives the standard error. Screen size: about 1,300 compounds; about 75 (6%) showed an effect of 50% or more. Many of the other results were omitted from the sample, so strong results are more common in it than they were.

System: Trichoderma virens ATCC 9645
Assay: growth yield (OD600) relative to untreated control; higher = less growth inhibition
Conditions: compound concentration: 100 uM
Method in brief: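 Plates were read for OD600 at 40 h and 72 h after Trichoderma virens ATCC 9645 spores (15,000 spores ml^−1 in potato dextrose broth) were grown at 30 °C with library compounds at 100 μM final, with or without a biocide at 200 ng ml^−1. Growth is stated relative to the control with neither agent, as the mean of duplicate screens.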

SMILES | growth yield (40 h) [%] | growth yield (72 h) [%]
C/C(=C\C(=O)OCCCCCCCCC(=O)O)C[C@@H]1OC[C@H](C[C@@H]2O[C@H]2[C@@H](C)[C@H](C)O)[C@@H](O)[C@H]1O [Mupirocin] | 6.04 ± 2.9 | 39.5 ± 8.5
CCCCN(CCCC)CCC(O)c1cc2c(Cl)cc(Cl)cc2c2cc(C(F)(F)F)ccc12 (stereo not drawn) [Halofantrine hydrochloride] | 25.6 ± 6.2 | 95.9
Cc1cc(/C=C/c2ccc3cc(N(C)C)ccc3[n+]2C)c(C)n1-c1ccccc1 [Pyrvinium pamoate] | 124 ± 20 | 114 ± 12
CCCCOC(=O)c1ccc(O)cc1 [Butylparaben] | 46.4 ± 2.2 | 49.5 ± 0.84
CN(C)CCOC(c1ccccc1)c1ccccc1 [Diphenhydramine hydrochloride] | 99.9 ± 5.2 | 99.4 ± 3.1
Clc1ccccc1C(c1ccccc1)(c1ccccc1)n1ccnc1 [Clotrimazole] | 2.38 ± 1.8 | 1.89 ± 1.1
COC(=O)C1=C(C)NC(C)=C(C(=O)OCC(C)C)C1c1ccccc1[N+](=O)[O-] (stereo not drawn) [Nisoldipine] | 25.6 ± 0.48 | 23.9 ± 2.3
COc1ccc(-c2ccc3cc(C(=O)O)ccc3c2)cc1C12CC3CC(CC(C3)C1)C2 [Adapalene] | 107 ± 1.9 | 106.6 ± 0.84
CC(C)NC(=N)NC(=N)Nc1ccc(Cl)cc1 [Proguanil hydrochloride] | 110 ± 13 | 109 ± 9
Cc1scc2c1N(C(=O)CN1CCN(C)CC1)c1ccccc1NC2=O [Telenzepine dihydrochloride] | 99.75 ± 0.32 | 103 ± 1.1
C=CC[N@@+]12CC[C@@]34c5ccccc5N5/C=C6/[C@H]7C[C@H]8[C@@]9(CC[N@@+]8(CC=C)C/C7=C/CO)c7ccccc7N(/C=C(/[C@@H](C[C@@H]31)/C(=C\CO)C2)[C@H]54)[C@@H]69 [Alcuronium chloride] | 66.1 ± 7.6 | 65.8 ± 5.3
CCCCCCCN(CC)CCCC(O)c1ccc(NS(C)(=O)=O)cc1 (stereo not drawn) [Ibutilide fumarate] | 100 ± 2.9 | 101 ± 2.5
Clc1ccc(C(Cn2ccnc2)OCc2c(Cl)cccc2Cl)c(Cl)c1 (stereo not drawn) [Isoconazole] | 2.06 ± 1.4 | 1.68 ± 1.1
NC(Cc1cc(I)c(Oc2cc(I)c(O)c(I)c2)c(I)c1)C(=O)O (stereo not drawn) [Thyroxine (L)] | 98 ± 2.1 | 94.5 ± 3.9
Oc1c(Cl)cc(Cl)c(Cl)c1Cc1c(O)c(Cl)cc(Cl)c1Cl [Hexachlorophene] | 25.3 ± 2.1 | 98.9 ± 5.8
COc1cc2nc(N(C)CCCNC(=O)C3CCCO3)nc(N)c2cc1OC (stereo not drawn) [Alfuzosin hydrochloride] | 104.7 ± 0.79 | 105 ± 3.6
CO[C@@H]1[C@@H](OC(N)=O)[C@@H](O)[C@H](Oc2ccc3c(O)c(NC(=O)c4ccc(O)c(CC=C(C)C)c4)c(=O)oc3c2C)OC1(C)C [Novobiocin sodium salt] | 92 ± 1.8 | 115 ± 4.7
CCC1NC(=O)c2cc(S(N)(=O)=O)c(Cl)cc2N1 (stereo not drawn) [Quinethazone] | 114 ± 1.4 | 107 ± 1.1
CCN1CCC[C@H]1CNC(=O)c1c(OC)ccc(Br)c1OC [Remoxipride Hydrochloride] | 101 ± 1.9 | 101.8 ± 0.94
CNC(=O)c1c(I)c(C(=O)NCC(=O)Nc2c(I)c(C(=O)O)c(I)c(C(=O)NCCO)c2I)c(I)c(N(C)C(C)=O)c1I [Ioxaglic acid] | 105 ± 5.2 | 101 ± 2.2
CN(C)CCCN1c2ccccc2Sc2ccc(Cl)cc21 [Chlorpromazine hydrochloride] | 68.8 ± 2.1 | 86.52 ± 0.32
Clc1cc(Cl)c(OCC#CI)cc1Cl [Haloprogin] | 6.04 ± 1.6 | 5.14 ± 0.73
C=C(NC(=O)C(=C)NC(=O)c1csc(C2=N[C@@H]3c4csc(n4)[C@H]4NC(=O)c5csc(n5)[C@H]([C@](C)(O)[C@@H](C)O)NC(=O)[C@H]5CSC(=N5)/C(=C/C)NC(=O)[C@H]([C@@H](C)O)NC(=O)c5csc(n5)[C@]3(CC2)NC(=O)[C@H](C)NC(=O)C(=C)NC(=O)[C@H](C)NC(=O)[C@H]([C@@H](C)CC)N[C@@H]2C=Cc3c([C@H](C)O)cc(nc3[C@H]2O)C(=O)O[C@@H]4C)n1)C(N)=O [Thiostrepton] | 96.6 ± 2.9 | 99 ± 2.1

SMILES | growth yield (40 h) [%] | growth yield (72 h) [%]
C[N+]1(C)CCC(OC(=O)C(O)(c2ccccc2)C2CCCC2)C1 (stereo not drawn) [Glycopyrrolate] | 96.26 ± 0.95 | 90.72 ± 0.73
CCN[C@H]1C[C@H](C)S(=O)(=O)c2sc(S(N)(=O)=O)cc21 [Dorzolamide hydrochloride] | 99.3 ± 5.6 | 92.7 ± 6.7
CCCSc1ccc2[nH]c(NC(=O)OC)nc2c1 [Albendazole] | 73.2 ± 3.6 | 84.3 ± 5.5
CC(C)(C(=O)c1cccnc1)c1cccnc1 [Metyrapone] | 91 ± 3 | 88.4 ± 2.6
CC1(C)[C@@H](OC(=O)CCC(=O)O)CC[C@]2(C)[C@H]3C(=O)C=C4[C@@H]5C[C@@](C)(C(=O)O)CC[C@]5(C)CC[C@@]4(C)[C@]3(C)CC[C@@H]12 [Carbenoxolone disodium salt] | 95 ± 4.1 | 94.6 ± 2.1
COC(=O)[C@H]1[C@H]2C[C@@H]3c4[nH]c5cc(OC)ccc5c4CCN3C[C@H]2C[C@@H](OC(=O)c2cc(OC)c(OC)c(OC)c2)[C@@H]1OC [Reserpine] | 107 ± 5.4 | 107 ± 2.8
NCCNCCNCCNCCN [Tetraethylenepentamine pentahydrochloride] | 103 ± 2.5 | 99.8 ± 2.9
Cc1onc(-c2ccccc2)c1C(=O)N[C@@H]1C(=O)N2[C@@H]1SC(C)(C)[C@@H]2C(=O)O [Oxacillin sodium] | 111 ± 1.6 | 105 ± 1.4
CN(C)CCOc1ccc(/C(=C(/CCCl)c2ccccc2)c2ccccc2)cc1 [Toremifene] | 3.81 ± 0.32 | 2.73 ± 0.21
CN1CCN(C2=Nc3cc(Cl)ccc3Nc3ccccc32)CC1 [Clozapine] | 102 ± 2.4 | 104.77 ± 0.1
NS(=O)(=O)c1cc(C2(O)NC(=O)c3ccccc32)ccc1Cl (stereo not drawn) [Chlorthalidone] | 102 ± 3.6 | 105 ± 3.7
CN1CCC(=C2c3ccccc3Sc3ccccc32)CC1 [Pimethixene maleate] | 85.77 ± 0.64 | 95.2 ± 1.9
CC(=O)OCC(=O)[C@@]1(O)[C@H](C)C[C@H]2[C@@H]3CCC4=CC(=O)C=C[C@]4(C)[C@@]3(F)[C@@H](O)C[C@@]21C [Dexamethasone acetate] | 102 ± 4 | 103 ± 3.7
Cc1c(NC(C)C)c(=O)n(-c2ccccc2)n1C [Isopyrin hydrochloride] | 100.9 ± 0.79 | 96.17 ± 0.52
O=C1c2c(O)cccc2Cc2cccc(O)c21 [Anthralin] | 96.7 ± 3.6 | 89.5 ± 2.8
CN(C)[C@@H]1C(O)=C(C(N)=O)C(=O)[C@@]2(O)C(O)=C3C(=O)c4c(O)ccc(Cl)c4[C@@H](O)[C@H]3C[C@@H]12 [Demeclocycline hydrochloride] | 82.6 ± 3.2 | 85.1 ± 5.6
CN1CCC(=C2c3ccccc3CCc3cccnc32)CC1 [Azatadine maleate] | 107 ± 7.9 | 104 ± 4.2
CC(C)(C)NC[C@@H](O)COc1cccc2c1CCCC2=O [(+) -Levobunolol hydrochloride] | 100.2 ± 0.16 | 98.9 ± 0.1
CN(C/C=C/c1ccccc1)Cc1cccc2ccccc12 [Naftifine hydrochloride] | 15.6 ± 1.6 | 55.5 ± 4.3
COc1cccc(N(C)C(=S)Oc2ccc3c(c2)CCCC3)n1 [Liranaftate] | 0 | 0
CNC(C)CCC=C(C)C (stereo not drawn) [Isometheptene mucate] | 99.1 ± 3.8 | 96.2 ± 4.3
CN(Cc1cc(Br)cc(Br)c1N)C1CCCCC1 [Bromhexine hydrochloride] | 99 ± 1.1 | 98.2 ± 1.9
Cc1ncc(CO)c(CO)c1O [Pyridoxine hydrochloride] | 101.5 ± 0.16 | 103.3 ± 0.52

SMILES | growth yield (40 h) [%] | growth yield (72 h) [%]
CCCOc1ccccc1-c1nc2[nH]nnc2c(=O)[nH]1 [Zaprinast] | 99.1 | 106 ± 1.1
NC(N)=Nc1nc(CSCC/C(N)=N/S(N)(=O)=O)cs1 [Famotidine] | 103 ± 1.9 | 101 ± 1.3
CC1=C(C(=O)O)N2C(=O)[C@@H](NC(=O)[C@H](N)c3ccc(O)cc3)[C@H]2SC1 [Cefadroxil] | 104 ± 8.9 | 106 ± 9.1
N=C(N)NC(=N)NCCc1ccccc1 [Phenformin hydrochloride] | 96.9 ± 1.9 | 91.5 ± 2.7
Oc1c(I)cc(Cl)c2cccnc12 [Clioquinol] | 18.3 ± 7.8 | 12.9 ± 5.3
Nc1ncnc2c1ncn2C1OC(COP(=O)(O)O)C(O)C1O (stereo not drawn) [Adenosine 5'-monophosphate monohydrate] | 106 ± 1.3 | 107 ± 3.6
COc1ccc(CN(CCN(C)C)c2ccccn2)cc1 [Pyrilamine maleate] | 101 ± 1.1 | 103 ± 1.5
CCCCOc1ccc(C(=O)CCN2CCCCC2)cc1 [Dyclonine hydrochloride] | 93.6 ± 3 | 98.7 ± 1.6
COc1ccc(-c2cc(=S)ss2)cc1 [Anethole-trithione] | 76.4 ± 9.1 | 77.5 ± 7.2
COc1ccccc1O [Guaiacol] | 103.9 ± 0.95 | 102.7 ± 0.32
COCCOC(=O)C1=C(C)NC(C)=C(C(=O)OC(C)C)C1c1cccc([N+](=O)[O-])c1 (stereo not drawn) [Nimodipine] | 95.3 ± 7.3 | 97.7 ± 9
Nc1nc2c(ncn2COCCO)c(=O)[nH]1 [Acyclovir] | 103.7 ± 0.48 | 101 ± 1.7
CCOC1O[C@H]([C@@H](COCc2ccccc2)OCc2ccccc2)[C@H](OCc2ccccc2)[C@H]1O (stereo partly drawn) [Tribenoside] | 90.2 ± 6 | 87.2 ± 6.2
C[C@]1(Cn2ccnn2)[C@H](C(=O)O)N2C(=O)C[C@H]2S1(=O)=O [Tazobactam] | 98.96 ± 0.79 | 96.8 ± 1.4
N#Cc1ccc(C(c2ccc(C#N)cc2)n2cncn2)cc1 [Letrozole] | 103 ± 1.1 | 101.5 ± 0.42
CCC(=O)[C@@]1(C)[C@H](C)C[C@H]2[C@@H]3CCC4=CC(=O)C=C[C@]4(C)[C@H]3[C@@H](O)C[C@@]21C [Rimexolone] | 112 ± 14 | 106 ± 8.3
N=C(N)N1CCc2ccccc2C1 [Debrisoquin sulfate] | 97.5 ± 1.3 | 101.8 ± 0.52
CCC(=O)O[C@@H](O[P@](=O)(CCCCc1ccccc1)CC(=O)N1C[C@H](C2CCCCC2)C[C@H]1C(=O)O)C(C)C [Fosinopril] | 109.8 ± 0.48 | 103 ± 3.5
COC(=O)C1=C(C)NC(C)=C(C(=O)OC)C1c1ccccc1[N+](=O)[O-] [Nifedipine] | 44.2 ± 1.3 | 53.1 ± 1.1
Cc1ccccc1OCC(O)CO (stereo not drawn) [Mephenesin] | 98 ± 3.3 | 99.5 ± 3.5
CCCCN(CCCC)CCCOC(=O)c1ccc(N)cc1 [Butacaine] | 95.5 ± 4.9 | 98.5 ± 4.1
O=C1c2cccc(O)c2C(=O)c2c(O)cccc21 [1,8-Dihydroxyanthraquinone] | 85.8 ± 11 | 87.2 ± 8.7
CCCN(CCC)CCc1cccc2c1CC(=O)N2 [Ropinirole hydrochloride] | 99.43 ± 0.64 | 103 ± 1.1
